Counter-ions that a name gives are not always drawn.
What follows are molecules tested on primary human hepatic stellate cells (donor 1) (assay: ACTA2 mRNA fold change vs DMSO (normalised to PSMB2); higher = more ACTA2 expression). Settings: 48 h.
Experimental: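 Secondary qRT-PCR screen in primary human HSCs (donor 1), 384-well plates, with compounds dispensed in quadruplicate and incubated for 48 h. Cells-to-CT lysates were used for multiplexed TaqMan qPCR of ACTA2 or COL1A1 with PSMB2 as reference. Fold changes versus DMSO come from a linear model (Ct_gene ~ Ct_PSMB2 + plate + chemical). A hit is defined as COL1A1 and ACTA2 FC <0.5 (FDR <0.05) with PSMB2 between 0.2 and 2.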

Row | Compound | ACTA2 mRNA fold change
1 | CC[C@@H]1C(=O)N(C)c2cnc(Nc3ccc(C(=O)NC4CCN(C)CC4)cc3OC)nc2N1C1CCCC1 (33.3333 µM) | 0.158
2 | CSc1ccc2c(c1)C(N1CCN(C)CC1)Cc1ccccc1S2 (stereo not given) [Methiothepin maleate] (33.3333 µM) | 0.00993
3 | C[C@@H]1CN(CCCn2c3ccccc3c3ccccc32)C[C@H](C)N1 [Rimcazole dihydrochloride] (33.3333 µM) | 0.0478
4 | CN(C)CCC(c1ccc(Br)cc1)c1ccccn1 (stereo not given) [Brompheniramine maleate] (33.3333 µM) | 1.25
5 | COc1ccc(NS(=O)(=O)c2sc3ccc(Cl)cc3c2C)cc1N1CCNCC1 (33.3333 µM) | 0.0163
6 | CN1CCCN(C(c2ccccc2)c2ccc(Cl)cc2)CC1 (stereo not given) [Homochlorcyclizine dihydrochloride] (33.3333 µM) | 0.0102
7 | CN(C)Cc1c(C(=O)NCCOc2ccc(C(=O)NO)cc2)oc2ccccc12 (33.3333 µM) | 0.00935
8 | O=S(=O)(NCCNC/C=C/c1ccc(Br)cc1)c1cccc2cnccc12 [H-89, Dihydrochloride] (11.1 µM) | 1.09
9 | CN1CCC(NC(=O)c2cc(-c3c(O)cc(O)cc3Oc3ccc([N+](=O)[O-])cc3)on2)CC1 (33.3333 µM) | 1.25
10 | CCNC(=O)c1noc(-c2cc(C(C)C)c(O)cc2O)c1-c1ccc(CN2CCOCC2)cc1 (11.1 µM) | 1.19
11 | CCC/C=C\C=C/C(=O)N[C@@H](CC(N)=O)C(=O)NC(CC(N)=O)C(=O)N[C@@H](C(=O)N[C@H](CCCN)C(=O)N[C@@H](C(=O)N[C@@H](C(=O)N[C@@H](C(=O)N[C@H](C(=O)N[C@@H](Cc1ccccc1)C(=O)N[C@H](CCCN)C(=O)NC(C(=O)N[C@H](C(=O)NC(C(=O)NCC(=O)N[C@@H](CC(C)C)C(=O)N[C@H](C)C(=O)NC(C(=O)O)C1CCC(O)C(Cl)C1)C1CCC(O)CC1)[C@H](C)O)C1CCC(O)CC1)[C@H](C)O)C1CCC(O)CC1)C1CCC(O)CC1)[C@H](C)O)C1CCC(O)CC1 (stereo not given in full) (33.3333 µM) | 0.502
12 | Cc1cccc(Nc2nc(-c3ccncc3)cs2)c1 (11.1 µM) | 1.07
13 | CN1CCN(Cc2ccc(-c3cnc4[nH]cc(-c5ccc6[nH]ccc6c5)c4c3)cc2)CC1 (6.66667 µM) | 0.042
14 | Cc1cc(Nc2cc(N3CCN(C)CC3)nc(/C=C/c3ccccc3)n2)n[nH]1 (11.1 µM) | 0.703
15 | Cc1cnc(-c2cnc(NCCNc3ccc(C#N)cn3)nc2-c2ccc(Cl)cc2Cl)[nH]1 (33.3333 µM) | 0.259
16 | CCc1cc2c(cc1CC)CC(NC[C@H](O)c1ccc(O)c3[nH]c(=O)ccc13)C2 [Indacaterol Maleate] (33.3333 µM) | 0.0334
17 | Cc1[nH]c(/C=C2\C(=O)Nc3ccc(S(=O)(=O)N(C)c4cccc(Cl)c4)cc32)c(C)c1C(=O)N1CCN(C)CC1 (33.3333 µM) | 0.425
18 | CCOC(=O)C1=C(COCCN)NC(C)=C(C(=O)OC)C1c1ccccc1Cl (stereo not given) (33.3333 µM) | 0.084
19 | c1cc(OCCN2CCCCC2)cc(-c2n[nH]c3ccc(-c4nnc[nH]4)cc23)c1 (33.3333 µM) | 0.0437
20 | c1ccc2c(NCCCCCCCNc3c4c(nc5ccccc35)CCCC4)c3c(nc2c1)CCCC3 [bis(7)-Tacrine] (3.33333 µM) | 0.0296

Row | Compound | ACTA2 mRNA fold change
21 | CC1(C)CC(=O)c2c(C(F)(F)F)nn(-c3ccc(C(N)=O)c(N[C@H]4CC[C@H](OC(=O)CN)CC4)c3)c2C1 (33.3333 µM) | 0.967
22 | CNCCCC12CCC(c3ccccc31)c1ccccc12 [Maprotiline hydrochloride] (33.3333 µM) | 0.0243
23 | OCCN1CCN(CCCN2c3ccccc3Sc3ccc(C(F)(F)F)cc32)CC1 (33.3333 µM) | 0.0188
24 | C[C@H]1O[C@@H](O[C@H]2[C@@H](O)C[C@H](O[C@H]3[C@@H](O)C[C@H](O[C@H]4CC[C@@]5(C)[C@H](CC[C@@H]6[C@@H]5C[C@@H](O)[C@]5(C)[C@@H](C7=CC(=O)OC7)CC[C@]65O)C4)O[C@@H]3C)O[C@@H]2C)C[C@H](O)[C@@H]1O [Digoxin] (33.3333 µM) | 0.0126
25 | CNCc1ccc(-c2cc(-c3nc(-c4ccc(S(=O)(=O)C(C)C)cc4)cnc3N)on2)cc1 (11.1 µM) | 0.0206
26 | Cc1ccc(-c2ccc3c(ccc4sc5c(c43)NC[C@@H](C)NC5=O)n2)cn1 (33.3333 µM) | 1.65
27 | CCN(CC)CCNC(=O)c1c(C)[nH]c(/C=C2\C(=O)Nc3ccc(F)cc32)c1C (6.66667 µM) | 1.2
28 | CCN1CCC(n2cc(CNc3cc(Cl)c4ncc(C#N)c(Nc5ccc(F)c(Cl)c5)c4c3)nn2)CC1 (33.3333 µM) | 0.0712
29 | CNC(=O)[C@@H](Cc1ccccc1)N(C)C(=O)[C@@H](Cc1ccc2ccccc2c1)N(C)C(=O)/C=C/CC(C)(C)N [Tabimorelin] (33.3333 µM) | 0.46
30 | C[C@@H](Oc1cc(-c2cnn(C3CCNCC3)c2)cnc1N)c1c(Cl)ccc(F)c1Cl (11.1 µM) | 0.15
31 | CN1CCC(Nc2ncc3ncnc(Nc4ccc(F)c(Cl)c4)c3n2)CC1 [BIBX 1382 dihydrochloride] (33.3333 µM) | 0.00877
32 | CCCCCCCCCCCCC/C=C/[C@@H](O)[C@H](CO)N(C)C [N,N-Dimethylsphingosine] (3.33333 µM) | 0.651
33 | O=C(c1ccc(/C=C/c2n[nH]c3ccccc23)cc1)N1CCNCC1 (33.3333 µM) | 0.0375
34 | COc1cc2nc(N3CCCN(C)CC3)nc(NC3CCN(Cc4ccccc4)CC3)c2cc1OC (3.33333 µM) | 0.0176
35 | Cc1ccc(NC(=O)c2ccc(CN3CCN(C)CC3)cc2)cc1Nc1nc(-c2cccnc2)cs1 [Masitinib (AB1010, Masivet)] (6.66667 µM) | 0.706
36 | CCCCCCCCCCCCCCCCn1cc[n+](Cc2ccccc2)c1C (11.1 µM) | 0.0378
37 | CC#CCOC(=O)c1c(C)nc2sc3c(c2c1N)CCC(O)C3 (stereo not given) (33.3333 µM) | 0.806
38 | O=C1NCN(c2ccccc2)C12CCN(CCCC(c1ccc(F)cc1)c1ccc(F)cc1)CC2 [Fluspirilene] (14.0333 µM) | 1.03
39 | N=C(N)SCCc1ccc(OCc2ccc([N+](=O)[O-])cc2)cc1 [KB-R7943 mesylate] (33.3333 µM) | 0.0804
40 | Cn1cc(C2=C(c3ccc(Cl)cc3Cl)C(=O)NC2=O)c2ccccc21 (33.3333 µM) | 0.332
